# In all, about 370,000 compounds went through this assay and about 1,100 (0.3%) were called active. Cut-off read from the data, not from the text of the source: active = inhibition above about 13%; inactive = the rest. Many of the other results were omitted from the sample, so actives are more common in it than they were.
# Target: Methyl-CpG-binding domain protein 2 (Homo sapiens) (UniProt Q9UBB5)
# Experiment: MBD2-DBD methyl-oligonucleotide interaction blockers – biochemical, TR-FRET, DNA-binding domain, human, primary screen (AID 686964)
# Settings: MBD2 binding to methylated oligonucleotide, at 4.4 µM, hits give high values
# Methyl-CpG-binding domain protein 2 (Homo sapiens), sequence (Q9UBB5 whole entry, looked up, the tested form may be a part): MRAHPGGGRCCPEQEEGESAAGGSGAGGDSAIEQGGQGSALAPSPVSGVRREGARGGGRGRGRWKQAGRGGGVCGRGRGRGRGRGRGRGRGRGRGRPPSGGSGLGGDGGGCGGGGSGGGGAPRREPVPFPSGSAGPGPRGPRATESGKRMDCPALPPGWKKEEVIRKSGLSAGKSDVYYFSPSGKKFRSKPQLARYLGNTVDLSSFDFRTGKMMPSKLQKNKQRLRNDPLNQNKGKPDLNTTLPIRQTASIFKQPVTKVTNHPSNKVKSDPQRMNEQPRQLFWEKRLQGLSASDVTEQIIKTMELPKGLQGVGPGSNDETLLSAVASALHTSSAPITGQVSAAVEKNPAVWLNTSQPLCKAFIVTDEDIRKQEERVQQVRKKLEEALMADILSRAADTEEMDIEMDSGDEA
row,SMILES,inhibition
1,CCOC(=O)C1C(=O)NCC1c1ccccc1 (stereo not given),-0.38% (inactive)
2,COCCNC(=O)Nc1ccc2nc(-c3ccco3)c(-c3ccco3)nc2c1,53.7% (active)
3,O=C(CNS(=O)(=O)c1ccccc1F)N1CCN(c2ccccn2)CC1,-1.19% (inactive)
4,COC(=O)c1ccc(CSc2nncn2N)cc1,48.3% (active)
5,O=P(c1cccs1)(c1cccs1)c1cccs1,0.79% (inactive)
6,CCCCOCCCNC(=O)C[C@H]1C[C@@]2(C(=O)OC)C(=C[C@H](C(C)(C)C)O[C@@H]2C)N(CCc2ccc(OC)c(OC)c2)C1=O,2.62% (inactive)
7,CNC(=O)C[C@H]1C(=O)N(Cc2ccccc2)C[C@@H]1CSC,3.38% (inactive)
8,CCCn1c(SCC(=O)Nc2c(C)cccc2C)nnc1C(C)C,6.66% (inactive)
9,C=CCN1C(=O)c2ccc(C(=O)N3CCC(C(=O)OCC)CC3)cc2C1=O,16.8% (active)
10,COC(=O)C1=C(C)N(Cc2ccccc2C(F)(F)F)C(=NCc2ccc(C(F)(F)F)cc2)NC1c1ccc(F)cc1 (stereo not given),2.2% (inactive)
11,COC(=O)CNc1nc(Cl)nc(N2CCC(C)CC2)n1,2.21% (inactive)
12,COc1ccc2c(c1)c(=Cc1ccc(N(C)C)cc1)c1cc(-c3ccccc3)[n+](C)n12,29.6% (active)
13,CCCNc1ncnc2sc(C)c(C)c12,1.28% (inactive)
14,CCOC(=O)c1ccn(-c2nc(-c3ccco3)cc(C(F)(F)F)n2)n1,1.89% (inactive)
15,CCSc1ccccc1C(=O)NCc1ccc(OC)cc1,-9.91% (inactive)
16,Cc1cc(Cl)ccc1N1C(=O)CC(SCCC(=O)O)C1=O (stereo not given),2.13% (inactive)
17,Cc1cccc(N2CCN(Cc3c(C)n(C)n(-c4ccccc4)c3=O)CC2)c1C,1.05% (inactive)
18,COC(=O)c1cccc(NS(C)(=O)=O)c1,-3.55% (inactive)
19,O=C(CNC(=O)OCc1ccccc1)NC1CCCCNC1=O (stereo not given),0.98% (inactive)
20,N#Cc1ccccc1CN1C(=O)S/C(=C/c2cccn2-c2cccc(C(=O)O)c2)C1=O,10.6% (inactive)
21,Fc1ccc2nc(COCc3nc4ccc(F)cc4[nH]3)[nH]c2c1,-0.41% (inactive)
22,CC(C)C(=O)N1CCC2(CC1)Oc1ccc(F)cc1C(=O)C21CC(c2ccccc2)=NO1 (stereo not given),-4.91% (inactive)

row,SMILES,inhibition
1,CCOc1cc(N2CCOCC2)c(OCC)cc1NC(=O)c1cc(C)nc2ccccc12,13.2% (active)
2,CC(C)CSc1nnc(-c2cccnc2)n1Cc1ccccc1,-2.93% (inactive)
3,CCN(Cc1ccncc1)C(=O)c1cccc(S(=O)(=O)N2CCOCC2)c1,0.65% (inactive)
4,O=C(c1n[nH]c2c1CCC2)N1CCCC(Nc2cccc(F)c2)C1 (stereo not given),14.7% (active)
5,CS(=O)(=O)N(C(=O)NC(=O)NC1CCS(=O)(=O)C1)C1CCCCC1 (stereo not given),0.13% (inactive)
6,CCc1noc(C)c1C(=O)N1CCN(S(=O)(=O)c2cccc(C(F)(F)F)c2)CC1,-5.25% (inactive)
7,Cn1cnnc1Sc1ccc(CN2CCN(C3CCCC3)C(CCO)C2)o1 (stereo not given),-4.49% (inactive)
8,Cc1ccc(NC(=O)C2CC(=O)N(c3ccc4c(c3)OCCO4)C2)cc1S(=O)(=O)N1CCCCCC1 (stereo not given),2.94% (inactive)
9,Cc1c(CN2CCC(C)CC2)c(=O)n(-c2ccccc2)n1C,2.32% (inactive)
10,CC(C)(C)NC(=O)C(c1cccnc1)N(C(=O)c1cnco1)c1ccc(C(C)(C)C)cc1 (stereo not given),2.09% (inactive)
11,Oc1ccc(/C=C/c2c(F)cccc2F)c2cccnc12,-0.79% (inactive)
12,Cc1ccc(-c2noc(CCC(=O)Nc3ccccc3N3CCN(C)CC3)n2)cc1,-4.01% (inactive)
13,COc1ccc(CSc2nnc(-c3cccc(C)c3)n2C)cc1,0% (inactive)
14,O=C(NCCO)C(=O)NCC(c1ccc2c(c1)OCO2)N1CCN(c2ccc(F)cc2)CC1 (stereo not given),0.87% (inactive)
15,O=C(CCCCCN1C(=O)C2C3C=CC(C3)C2C1=O)Nc1ccccc1 (stereo not given),-6.87% (inactive)
16,COc1ccc(Cl)cc1NC(=O)CCS(=O)(=O)c1ccc(Br)cc1,26.3% (active)
17,Cc1cc(C(=O)NN=C/C=C/c2ccco2)n[nH]1,-1.33% (inactive)
18,Cc1ccccc1NC(=O)CN1C(=O)N/C(=C\c2cccn2-c2cccc(C(=O)O)c2)C1=O,20.6% (active)
19,CCOC(=O)C(=O)N(Cc1ccccc1)c1ccccc1C(=O)Nc1cc(OC)ccc1OC,1% (inactive)
20,CCCN(CC(=O)NC(=O)NC1CCCCC1)CC(=O)Nc1cc(Cl)ccc1Cl,-5.45% (inactive)
21,O=C(NS(=O)(=O)c1cccs1)[C@H]1O[C@@H](n2ccc(=O)[nH]c2=O)[C@H](O)[C@@H]1O,3.05% (inactive)
22,CC(C)C(C#CC1CC1)N(Cc1ccc2c(c1)OCO2)C(N)=NC(=O)/C=C/c1cccc(C(F)(F)F)c1 (stereo not given),-0.7% (inactive)

row,SMILES,inhibition
1,O=C(NCc1cccs1)C1CCN(S(=O)(=O)c2ccccc2[N+](=O)[O-])CC1,0.44% (inactive)
2,COCCNC(=S)N(C)[C@H]1C[C@H]2c3[nH]c4ccccc4c3CCN2C[C@H]1[C@H](C)O,-2.52% (inactive)
3,C[C@H]1[C@H](NC(=O)c2cccc(N(C)C)c2)CC[C@@]23CCCN2C(=O)CCC[C@@H]13,-0.56% (inactive)
4,O=S(=O)(NCC1CCCO1)c1cnc(Cl)c(Cl)c1 (stereo not given),4.2% (inactive)
5,COc1ccnc(NC(=S)N2CCN(c3ncc(C(F)(F)F)cc3Cl)CC2)c1,6.09% (inactive)
6,CCCSc1nc2sc3c(c2c(=O)n1-c1ccc(OC)cc1)CCN(C)C3,-2% (inactive)
7,CCOc1ccc(-n2c(SCC(=O)Nc3ccc(OC)cc3)nc3sc4c(c3c2=O)CCN(C)C4)cc1,23.5% (active)
8,COC(=O)[C@@H]1CC(O)CN1C(=O)C12CC3CC(CC(C3)C1)C2 (stereo not given in full),2.14% (inactive)
9,COC(=O)c1c(NC(=O)c2ccc(S(=O)(=O)N3CCOCC3)cc2)sc2c1CCN(C(C)C)C2,13.3% (active)
10,Cc1c(C=O)n(C)n(-c2ccccc2)c1=O,14.6% (active)
11,c1coc(CCNc2ncnc3ccc(-c4ccc5c(c4)OCO5)cc23)c1,-2.55% (inactive)
12,CSc1ncccc1C(=O)N1CCCC(Nc2ccc(F)c(F)c2)C1 (stereo not given),2.81% (inactive)
13,C=CC1=C(C(=O)O)N2C(=O)[C@@H](NC(=O)/C(=N/OCC(=O)O)c3csc(N)n3)[C@H]2SC1,73.1% (active)
14,CNC(=O)C[C@H]1C(=O)N(c2ccc(OC)cc2)C[C@@H]1Cc1ccccc1,13.2% (active)
15,CC(C)c1nc(CNC(=O)CC2C(=O)NCCN2Cc2ccoc2)cs1 (stereo not given),-4.85% (inactive)
16,CN(CCc1ccccc1)C(=O)Cn1nc(-c2ccccc2)ccc1=O,-0.03% (inactive)
17,CN1C(c2ccc(F)cc2)=CS/C1=C(/C#N)c1nnc2n1-c1ccccc1SC2,-4.62% (inactive)
18,Cc1ccc(Cc2cnc(N)s2)o1,19.8% (active)
19,COC(=O)[C@]1(C#N)CC(=O)N(CC2CCCCC2)[C@@H]1c1ccccc1,-3.31% (inactive)
20,Cc1nc(CNc2ncnc3ccc(-c4ccc5c(c4)OCO5)cc23)cs1,-2.98% (inactive)
21,Cc1cccc(S(=O)(=O)N(C)C[C@@H]2OCc3cnnn3CCCC(=O)N([C@H](C)CO)C[C@@H]2C)c1,3.06% (inactive)
22,Cc1ccc(S(=O)(=O)Cn2nnnc2CN2CCN(Cc3ccc4c(c3)OCO4)CC2)cc1,0.18% (inactive)

row,SMILES,inhibition
1,O=C(CSc1nnc(COc2ccccc2)n1-c1ccc(Cl)cc1)Nc1ccc2c(c1)OCO2,3.27% (inactive)
2,O=c1[nH]cnc2c1c(-c1ccccc1)cn2-c1ccc(F)cc1,4.57% (inactive)
3,C[C@H]1[C@H](c2ccccc2)Oc2cc(Br)ccc2S(=O)(=O)N1Cc1cccc(F)c1,8.37% (inactive)
4,CC(=O)c1ccccc1NC(=O)CC1(CC(=O)O)CCCCC1,-1.55% (inactive)
5,CN(C)[C@@H]1C(=O)C(C(N)=O)=C(O)[C@@]2(O)C(=O)C3=C(O)c4c(O)ccc(Cl)c4[C@@H](O)[C@H]3C[C@@H]12,17.8% (active)
6,COc1ccc(-c2ccc(CCC(=O)O)n2-c2ccc(O)cc2)cc1,-0.88% (inactive)
7,Cc1c(C(=O)NCCN(C)C)oc2ccc(S(=O)(=O)N3CCCC3)cc12,4.85% (inactive)
8,CCCCCN1CCCCC(NC(=O)C(C)CCC)C1=O (stereo not given),0.39% (inactive)
9,Cc1cccc(NC(=O)C[C@H]2CC[C@H]3[C@@H](COc4ccc(NC(=O)Nc5ccccc5)cc4C(=O)N3C)O2)c1,14.6% (active)
10,Cc1ccc(Cn2cc(COC(=O)N(C)Cc3ccccc3)nn2)cc1,3.5% (inactive)
11,Cc1ccc(Cn2cc(CN3[C@@H](C)COc4cc(Br)ccc4S3(=O)=O)nn2)cc1,-5.2% (inactive)
12,O=C(NC1CCCCN(Cc2ccc(Cl)cc2)C1=O)c1ccc(Br)cc1 (stereo not given),-2.53% (inactive)
13,CCC(=O)Nc1cccc(C2=NOC3(C2)C[C@@H](C(N)=O)N(C(=O)c2cc([N+](=O)[O-])cc([N+](=O)[O-])c2C)C3)c1 (stereo not given in full),-0.08% (inactive)
14,O=C(c1c[nH]c2ccccc12)N1CCC(Oc2cccnc2)CC1,-6.13% (inactive)
15,O=C(CCl)NC1CCCCN(Cc2cccc(C(F)(F)F)c2)C1=O (stereo not given),3.06% (inactive)
16,c1ccc2cc3c(NCCN4CCOCC4)ccnc3cc2c1,15.3% (active)
17,O=C(Nc1c2c(nn1-c1ccccc1)CS(=O)(=O)C2)C1CCCC1,2.43% (inactive)
18,Cc1c(C(=O)N2CC(C)OC(C)C2)sc2nc(-c3ccccc3)cn12 (stereo not given),-0.32% (inactive)
19,CCC[C@H]1C(=O)CC[C@@]23CCCN2C(=O)CCC[C@@H]13,-0.46% (inactive)

# Reference: PubChem BioAssay AID686964 (The Scripps Research Institute Molecular Screening Center, 2013)
